Bioassay records as filed in PubChem.
HPGD inh – qHTS Assay for Inhibitors of HPGD (15-Hydroxyprostaglandin Dehydrogenase); Potency, µM, for inactives: at the highest dose activity change, negative = inhibition, hits mostly inhibitors; 15-hydroxyprostaglandin dehydrogenase [NAD(+)] (Homo sapiens), P15428; AID 894, 2007; purified HPGD, NADH fluorescence kinetic, PGE2 substrate; 4.3% of 150,000 active; active means well fitted inhibition curve with a large enough effect, not every such curve was filed as active; inconclusive means small, poorly fitted or top-dose-only effect, or another doubt; inactive means no such curve, though single readings can be large or run the other way; further: potency means the concentration at half of the fitted maximal effect; on the % scale 0 is the no-effect control and ±100 the full control effect
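20 nM HPGD preincubated 15 min at room temperature with compound in 50 mM Tris-HCl pH 8, 0.01% Tween 20. Started with 1 mM NAD+ and 30 uM prostaglandin E2; NADH fluorescence (360/450 nm) read 5 times over 30-s intervals, last minus first.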
HTT aggregate – qHTS Multiplex Assay to Identify Dual Action Probes in a Cell Model of Huntington: Aggregate Formation (GFP) | 1.1% of 220,000 active | Potency, µM (series often up to 46.1 µM), for inactives: at the top dose activity change, negative = inhibition, hits mostly inhibitors | PC12 HttQ103-GFP aggregates, Acumen cytometry, 40 h | AID 1688, 2009; further: potency means the concentration at half of the fitted maximal effect; on the % scale 0 is the no-effect control and ±100 the full control effect; nearly all actives have a fitted effect of over 60% in size
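Using laser scanning cytometry, GFP-positive aggregates were counted after lysis of PC12 cells induced with 100 nM tebufenozide to express HTT exon 1 Q103–GFP. Compounds were tested in titration.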
HTT cytoprotect – qHTS Multiplex Assay to Identify Dual Action Probes in a Cell Model of Huntington: Cytoprotection (ATP) | Potency, µM (highest dose often 56.4 µM), for the others: cytoprotection (ATP increase), most hits filed as activators | 0.14% of 230,000 active | PC12 HTT-Q103 induced, cytoprotection, ATP luminescence, 40 h; further: potency means the concentration at half of the fitted maximal effect; % of control where 0% means no effect; nearly all actives have a fitted effect of over 45% in size
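Quantitative HTS on tebufenozide-induced (100 nM) PC12 cells expressing HTTQ103 exon 1–GFP; compounds tested as a concentration series; survival measured via cellular ATP.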
IMPase Li inh – qHTS Assay for Identifying the Cell-Membrane Permeable IMPase Inhibitors: Potentiation with Lithium; CHO-M1 cells, IP1 TR-FRET (IP-One), carbachol + lithium; Potency, µM (top dose mostly 59.4 µM), inactives show at the top dose activity, negative = IMPase inhibition, hits mostly inhibitors; 0.35% of 210,000 active; AID 1457, 2008;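 further: IP1 builds up when IMPase is blocked and the TR-FRET signal falls; potency means the concentration at half of the fitted maximal effect; plate controls were basal vehicle for no effect and high inhibitor control for full effect; nearly all actives have a fitted effect of over 50% in size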
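CHO cells stably expressing M1 receptor (2000/well) were cultured 16–30 h, then exposed to compounds with a small lithium addition for 30 min at 37C. IP1 was measured by TR-FRET competition; AC50 from Hill fits.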
IMPase inh – qHTS Assay for Identifying the Cell-Membrane Permeable IMPase Inhibitors; Inositol monophosphatase 1 (Rattus norvegicus), P97697; CHO-M1 cells, IP1 accumulation, HTRF TR-FRET ratio; inhibition (IP1 accumulation), % at 46.1 µM; 120,000 tested, under 10 active; active means well fitted curve in the direction sought with a large enough effect in the signal ratio, not every such curve was filed as active; inconclusive means small, poorly fitted or top-dose-only effect, or a change in a side signal; inactive means no such curve, though single readings can be large or run the other way; the % refers to the signal ratio;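 further: cells stimulated with carbachol in lithium chloride buffer; plate controls were DMSO basal wells for no effect and reference inhibitor wells for full effect; higher means more IMPase inhibition seen as more IP1 and lower FRET ratio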
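Measured: the HTRF emission ratio (665/620 nm) plus the 620 nm donor channel, each fitted to the Hill equation to give AC50. Cells were CHO-M1 given compounds up to 46 uM and a 30 min carbachol stimulation at 37C.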
ALDH1A1 block – qHTS Assay for Inhibitors of Aldehyde Dehydrogenase 1 (ALDH1A1); Aldehyde dehydrogenase 1A1 (Homo sapiens), P00352; Purified ALDH1A1, NADH fluorescence, propionaldehyde substrate; Potency, µM (top dose mostly 75.3 µM), inactives show at the top dose activity, negative = inhibition, actives largely listed as inhibitors; 7.3% of 220,000 active; AID 1030, 2008; active means well fitted inhibition curve with a large enough effect, not every such curve was filed as active; inconclusive means small, poorly fitted or top-dose-only effect, or another doubt; inactive means no such curve, though single readings can be large or run the other way;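 further: potency means the concentration at half of the fitted maximal effect; plate controls were no enzyme wells and a reference inhibitor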
Target sequence (P00352 whole entry, looked up): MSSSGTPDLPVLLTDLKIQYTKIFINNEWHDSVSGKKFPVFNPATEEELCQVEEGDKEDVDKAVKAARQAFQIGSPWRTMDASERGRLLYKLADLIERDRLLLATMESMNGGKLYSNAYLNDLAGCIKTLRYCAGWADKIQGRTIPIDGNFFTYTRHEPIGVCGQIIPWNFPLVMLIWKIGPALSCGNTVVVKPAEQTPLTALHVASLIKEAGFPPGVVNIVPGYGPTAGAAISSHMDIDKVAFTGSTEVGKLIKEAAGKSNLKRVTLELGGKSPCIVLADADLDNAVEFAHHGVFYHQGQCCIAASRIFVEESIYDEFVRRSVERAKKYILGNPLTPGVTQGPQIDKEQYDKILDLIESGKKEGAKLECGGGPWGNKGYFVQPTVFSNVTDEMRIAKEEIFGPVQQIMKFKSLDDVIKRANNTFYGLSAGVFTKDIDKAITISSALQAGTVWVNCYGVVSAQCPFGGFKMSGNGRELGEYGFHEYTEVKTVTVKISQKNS
Numbers without * were called inactive; ? = inconclusive; nt = not tested or not shown; [ ] = remark or other dose. Only some compounds are listed: those with a hit (about 9.4% of all), similar ones and a draw of the others. Unless noted, the call rests on the fitted dose curve; in most records, active means well fitted curve in the direction sought with a large enough effect; inconclusive means small, poorly fitted or top-dose-only effect, or another doubt; inactive means no such curve, though single readings can be large; an effect the other way counts as inactive or inconclusive.

SMILES | HPGD inh | HTT aggregate | HTT cytoprotect | IMPase Li inh | IMPase inh | ALDH1A1 block
CCCCCCOC(=O)c1cccnc1 | nt | 5% | 13% | nt | nt | nt
O=C1C2C3C=CC(C3)C2C(=O)N1c1ccc(N2CCN(c3ccccn3)CC2)c([N+](=O)[O-])c1 (stereo not drawn) | nt | ? | -119% | ? | nt | ?
NS(=O)(=O)c1cc2c(cc1Cl)N[C@@H]([C@@H]1C[C@@H]3C=C[C@H]1C3)NS2(=O)=O | -1% | nt | ? | 25% | 3 | 4%
COc1cccc(NC(=O)CSc2nc3ccccc3c(=O)n2CCCC(=O)N2CCCC2)c1 | 28µM* | 19% | -5% | -4%[38.3 µM] | ? | ?
CCCOc1ccc(C(O)(CCC)CCN2CCCCC2)cc1 (stereo not drawn) | -10% | ? | 13%[10 µM] | 29% | 0 | 25µM*
C/C(=N\NC(=O)c1c(Br)cnn1C)c1ccc(NC(=O)c2ccc(F)cc2)cc1 | nt | nt | nt | 1% | nt | 0%
CN(C)S(=O)(=O)c1ccc(Nc2ccc(-c3ccc4c(c3)OCCO4)nn2)cc1 | -15% | 10% | -14% | ? | 2 | ?
CCCCOc1ccc(C(=O)N2CC(C)OC(C)C2)cc1 (stereo not drawn) | ? | -3% | 11% | 24%[38.3 µM] | 10 | 0.079µM*
Cc1cc2cc3c(cc2nc1SCC(=O)Nc1nc(C)c(C)s1)OCO3 | -20% | 10% | -34%[10 µM] | 8.9µM* | ? | ?
c1ccc(-c2cccc(N3CCC4(CCNCC4)CC3)c2)cc1 | -9% | nt | -85% | 21% | nt | ?
CC(C)(C)C(=O)NC(=S)NNC(=O)c1ccc(-c2ccccc2)cc1 | nt | 8.9µM* | ? | 7% | nt | -1%
COc1ccc(/C=C/C(=O)Nc2cc(S(=O)(=O)N3CCOCC3)ccc2C)cc1OC | nt | -1% | 2%[10 µM] | 0% | nt | ?
CC(Sc1nc(C(C)(C)C)cc(-c2ccccc2)c1C#N)C(=O)Nc1ccccc1 (stereo not drawn) | 16µM* | 1% | 0%[10 µM] | 3% | nt | 25µM*
CCOC(=O)C1=C(C)NC(=S)NC1c1ccc(-c2cccc(Cl)c2C)o1 (stereo not drawn) | -11% | -17% | -8% | 11%[38.3 µM] | 1 | 0.89µM*
COCCNC(C(=O)Nc1cc(Cl)cc(Cl)c1)c1ccccc1 (stereo not drawn) | -10% | 2% | 1% | 17%[38.3 µM] | 2 | 14µM*
Cn1c2ccccc2c2cc(C(=O)NNC(=O)CCl)sc21 | nt | 16µM* | -35% | -7% | nt | ?
COc1ccc(NCc2nnc(SCC(=O)Nc3ccc(OC)cc3)n2C)cc1 | nt | -3% | -50% | 16% | nt | 9%
CCN(CC)CCc1c(C)[nH]c(C(=O)OCc2ccccc2)c1C | -3% | -14%[9.22 µM] | 17% | 19%[38.3 µM] | 8 | 20µM*
CNC(=O)CSc1nnnn1-c1cc(C)ccc1C | -8% | -5% | -2%[10 µM] | 0% | -8 | ?
COC(=O)N1CC=CC1(C)C(=O)O (stereo not drawn) | -6% | nt | 6% | -3% | nt | 5%
c1csc(C2Nc3cccc4cccc(c34)N2)c1 | ? | 4% | 4% | 11%[38.3 µM] | 4 | ?
CN(C)S(=O)(=O)N1CCN(S(=O)(=O)c2ccc(F)cc2)CC1 | -2% | -14% | -8% | -11%[38.3 µM] | 10 | 3%
CCCCCCCOC(=O)c1ccc(OC(=O)c2cccnc2)cc1 | 22µM* | -8%[1.84 µM] | 15% | 38%[38.3 µM] | -8 | ?
O=C1C=C(N2CCCCC2)C2(CCCCC2)O1 | nt | nt | nt | 12% | nt | 10µM*
Cc1ccc(C)c(/C(=N\N=C(N)N)C2CC2)c1 | -5% | nt | -11%[10 µM] | -12% | nt | 5%[13.5 µM]
Cc1cc(C)cc(NS(=O)(=O)c2cnc(Cl)c(Cl)c2)c1 | -10% | -19% | -24% | 2%[38.3 µM] | -3 | 3.5µM*
COc1ccc(S(=O)(=O)NCC(c2cccnc2)N2CCN(c3ccc(F)cc3)CC2)cc1C (stereo not drawn) | -1% | 0% | 28%[10 µM] | 2% | 4 | ?
COc1ccc(-c2cc(C(=O)NCc3cccs3)no2)cc1OC | nt | nt | -27% | nt | nt | nt
